Assay results reported in PubChem BioAssay (EPA / NIEHS).
Records with an inconclusive call do not appear. Calls of active or inactive are those of the source. How the source made its calls: active means hit-call score of the fitted dose curve at least 0.9, where 1 is the maximum; inconclusive means response in the unintended direction; inactive means score below 0.9.

Target: Oxysterols receptor LXR-beta (Homo sapiens) (UniProt P55055)
Test: ATG_LXRb_TRANS: Attagene TRANS-FACTORIAL HepG2 Assay for human Liver X Receptor beta (LXRb) (AID 2282981)
Conditions: HepG2 Attagene TRANS GAL4-LXRb reporter, mRNA
Procedure, shortened: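 Multiplexed reporter assay, HepG2, 24 h dosing. Fluorescence of labelled RT-PCR products after capillary electrophoresis gives transcript level; positive fitting direction relative to DMSO.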

Oxysterols receptor LXR-beta (Homo sapiens), sequence (P55055 whole entry, looked up): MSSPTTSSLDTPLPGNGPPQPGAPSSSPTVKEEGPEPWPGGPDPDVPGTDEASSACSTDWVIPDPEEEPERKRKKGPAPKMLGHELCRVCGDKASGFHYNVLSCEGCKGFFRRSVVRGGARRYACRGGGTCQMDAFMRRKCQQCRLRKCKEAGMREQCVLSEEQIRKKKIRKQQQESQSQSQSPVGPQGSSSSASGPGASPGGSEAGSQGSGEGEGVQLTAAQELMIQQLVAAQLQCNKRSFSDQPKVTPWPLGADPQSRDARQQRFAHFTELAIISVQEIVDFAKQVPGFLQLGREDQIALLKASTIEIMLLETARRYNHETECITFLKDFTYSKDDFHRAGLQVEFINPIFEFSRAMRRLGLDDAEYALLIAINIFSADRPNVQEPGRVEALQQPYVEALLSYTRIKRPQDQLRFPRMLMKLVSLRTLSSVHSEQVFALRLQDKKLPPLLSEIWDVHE

SMILES	outcome
COc1cc(NC(=O)CC(C)=O)c(OC)cc1Cl	inactive
O=c1[nH]nc(-c2ccc([N+](=O)[O-])o2)o1	inactive
Nc1ccc(N=Nc2ccccc2)c(N)n1	inactive
CC(C)(C)c1ccc(N)cc1	inactive
O=C1c2ccccc2C(=O)C1c1nc2ccccc2c(Br)c1O	inactive
c1ccc(-c2ccccn2)nc1	inactive
CC(=O)OCCC1CCCCC1	inactive
CCCCC/C=C\CCC=O	inactive
CC(C)(C)C1CCCCC1=O (configuration not stated)	inactive
CC1(C)O[C@@H]2C[C@H]3[C@@H]4C[C@H](F)C5=CC(=O)C=C[C@]5(C)[C@@]4(F)[C@@H](O)C[C@]3(C)[C@]2(C(=O)CO)O1	inactive
CC1OC1C1CCC2(C)OC2C1 (configuration not stated)	inactive
CCOC(=O)Cc1cccc2ccccc12	inactive
CC(=O)OC1C2(C)CCC(C2)C1(C)C (configuration not stated)	inactive
COc1ccc(-c2coc3cc(O)ccc3c2=O)cc1	inactive
C=C(C)c1cccc(C(C)(C)N=C=O)c1	inactive

Target: Hepatocyte nuclear factor 4-alpha (Homo sapiens) (UniProt P41235)
Sequence (P41235 whole entry, looked up): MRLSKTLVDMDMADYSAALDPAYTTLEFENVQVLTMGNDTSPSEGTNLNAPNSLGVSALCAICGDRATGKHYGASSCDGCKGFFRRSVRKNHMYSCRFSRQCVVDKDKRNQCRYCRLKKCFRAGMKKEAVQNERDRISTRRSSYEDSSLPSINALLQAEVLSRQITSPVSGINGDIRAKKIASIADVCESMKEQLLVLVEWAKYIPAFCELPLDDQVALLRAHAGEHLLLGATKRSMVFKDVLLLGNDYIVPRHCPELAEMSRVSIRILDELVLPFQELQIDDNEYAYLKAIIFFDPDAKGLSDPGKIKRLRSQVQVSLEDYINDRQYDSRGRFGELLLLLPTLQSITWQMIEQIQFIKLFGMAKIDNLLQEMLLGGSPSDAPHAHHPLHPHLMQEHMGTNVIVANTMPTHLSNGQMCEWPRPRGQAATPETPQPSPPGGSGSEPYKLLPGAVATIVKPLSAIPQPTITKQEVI
Test: ATG_HNF4a_TRANS: Attagene TRANS-FACTORIAL HepG2 Assay for human Hepatocyte Nuclear Factor 4 alpha (HNF4a) (AID 2282982)
Conditions: HepG2 HNF4a transactivation reporter, mRNA readout
Procedure, shortened: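 Endpoint reflects transcriptional activation of a GAL4-UAS reporter by an HNF4a-GAL4 chimera in transfected HepG2 cells, 24 h post-dosing. Fluorescence from RT-PCR products separated by capillary electrophoresis; DMSO baseline.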

SMILES	outcome
CCC(C)OC(=O)c1ccc(O)cc1 (configuration not stated)	inactive
CCCOC(=O)CCCCC(=O)OCCC	inactive
Cc1ccc([N+](=O)[O-])cc1S(=O)(=O)O	inactive
CCCCCC/C=C/C=O	inactive
O=c1cc(-c2ccccc2)oc2ccccc12	inactive
O=C(c1ccccc1)c1ccc(O)c(O)c1O	inactive
CC(=O)NS(=O)(=O)c1ccc(N)cc1	inactive
C=C(C)C(=O)OCCO	inactive
O=c1[nH]nc(-c2ccc([N+](=O)[O-])o2)o1	inactive
Nc1ccc(N=Nc2ccccc2)c(N)n1	inactive
CC(C)(C)c1ccc(N)cc1	inactive
C=CC=CC=CCCCCC	inactive
c1ccc(-c2ccccn2)nc1	inactive
CC(C)(C)C1CCCCC1=O (configuration not stated)	inactive
CC1OC1C1CCC2(C)OC2C1 (configuration not stated)	inactive
COc1ccc2nc(N)sc2c1	inactive
CC(=O)OC1C2(C)CCC(C2)C1(C)C (configuration not stated)	inactive
COc1ccc(-c2coc3cc(O)ccc3c2=O)cc1	inactive
C=C(C)c1cccc(C(C)(C)N=C=O)c1	inactive

Test system: not listed separately
Test: ATG_M_06_TRANS: Attagene TRANS-FACTORIAL HepG2 Assay for M06 Transcription Factor (Internal Marker) (AID 2282983)
Conditions: HepG2 Attagene TRANS M06 internal marker reporter
Procedure, shortened: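 In this multiplexed HepG2 system, compounds are incubated 24 h with cells carrying GAL4-UAS reporter units. Reporter RNA is amplified and resolved by capillary electrophoresis, and induction is scored against DMSO.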

SMILES	outcome
C=C(C)CCO	inactive
CCC(C)OC(=O)c1ccc(O)cc1 (configuration not stated)	inactive
CC(=O)[C@H]1[C@H](C#N)C[C@H]2[C@@H]3CC=C4C[C@@H](O)CC[C@]4(C)[C@H]3CC[C@@]21C	inactive
Nc1ccc2cc3ccccc3cc2c1	inactive
CN(C)CCCN(C)C	inactive
O=C(Nc1ccccc1)c1ccccc1O	inactive
CC1(C)O[C@@H]2C[C@H]3[C@@H]4C[C@H](F)C5=CC(=O)CC[C@]5(C)[C@H]4[C@@H](O)C[C@]3(C)[C@]2(C(=O)CO)O1	inactive
CCCCCCCOC(=O)CCC	inactive
O=c1cc(-c2ccccc2)oc2ccccc12	inactive
O=C(c1ccccc1)c1ccc(O)c(O)c1O	inactive
CC(=O)NS(=O)(=O)c1ccc(N)cc1	inactive
C=C(C)C(=O)OCCO	inactive
C[C@]12CCC(=O)C=C1CC[C@@H]1[C@@H]2C(=O)C[C@@]2(C)[C@H]1CC[C@]2(O)C(=O)CO	inactive
O=c1[nH]nc(-c2ccc([N+](=O)[O-])o2)o1	inactive
C=CC=CC=CCCCCC	inactive
c1ccc(-c2ccccn2)nc1	inactive
CC(=O)OCCC1CCCCC1	inactive
CC(C)(C)C1CCCCC1=O (configuration not stated)	inactive
CC1(C)O[C@@H]2C[C@H]3[C@@H]4C[C@H](F)C5=CC(=O)C=C[C@]5(C)[C@@]4(F)[C@@H](O)C[C@]3(C)[C@]2(C(=O)CO)O1	inactive
COc1ccc2nc(N)sc2c1	inactive
CC(=O)OC1C2(C)CCC(C2)C1(C)C (configuration not stated)	inactive
COc1ccc(-c2coc3cc(O)ccc3c2=O)cc1	inactive
C=C(C)c1cccc(C(C)(C)N=C=O)c1	inactive
